A short description of experiment [1]: NCI Yeast Anticancer Drug Screen. Data for the rad50 strain (AID 155).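 Also: 0% = growth of vehicle-only cultures of the same strain.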 The following applies: S. cerevisiae rad50 strain growth inhibition, stronger effect = higher value. In outline: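 Readout: growth inhibition relative to vehicle-treated cultures. Compound exposure was carried out in a genetically defined yeast strain deficient in DNA damage repair.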
A short description of experiment [2]: NCI Yeast Anticancer Drug Screen. Data for the mec2-1 strain (AID 157). The following applies: S. cerevisiae mec2-1 strain, stronger effect = higher value. In outline:
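Vehicle-treated cultures served as reference for growth inhibition of compound-exposed mec2-1 yeast.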

Experiment [3] is described as follows: NCI Yeast Anticancer Drug Screen. Data for the sgs1 mgt1 strain (AID 161).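 Also: 0% = growth of cultures given vehicle only.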 The following applies: S. cerevisiae sgs1 mgt1 strain, stronger effect = higher value. In outline: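 Read-out: growth inhibition vs vehicle controls. Cells: mutant yeast strain deficient in DNA damage repair.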
Experiment [4] can be described thus: NCI Yeast Anticancer Drug Screen. Data for the cln2 rad14 strain (AID 165).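 Also: 0% = growth equal to vehicle treated cultures.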 The note with it: S. cerevisiae cln2 rad14 strain, stronger effect = higher value. In outline:
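Each compound was tested on cln2 rad14 yeast. Inhibition of growth was calculated against vehicle-exposed controls.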

A short description of experiment [5]: NCI Yeast Anticancer Drug Screen. Data for the bub3 strain (AID 167). The note with it: S. cerevisiae bub3 mutant strain, stronger effect = higher value. In outline:
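Readout: yeast growth inhibition, expressed relative to vehicle-only wells. The test organism is a mutant strain from a panel with lesions in DNA repair or checkpoint genes.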

Experiment [6] can be described thus: NCI Yeast Anticancer Drug Screen. Data for the mlh1 rad18 strain (AID 175). The following applies: S. cerevisiae mlh1 rad18 strain growth inhibition, stronger effect = higher value. In outline:
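Vehicle-treated cultures served as the reference for growth inhibition in a yeast strain carrying DNA damage repair alterations exposed to each compound.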

Where [7] appears, read: at 5.0 µM (retest, dose inferred, filed as 0.5).
The mark [8] stands for this setting: at 50.0 µM (retest, dose inferred, filed as 5.0).

The structures appear in SMILES notation. The panel holds about 79,000 compounds, 15% with a hit somewhere; the sample as a whole holds those more often. Values without a mark were called inactive. Calls of active or inactive are those of the source. Rule as the data show it: active = growth inhibition above about 70%; inactive = the rest.

`CSC1=Nc2ccccc2SC(c2ccccc2)C1c1ccccc1` (configuration not stated): the growth inhibition is 4% in experiment [1] (setting [7]); 14% in experiment [1] (setting [8]); 20.1% in experiment [1] (at 50.0 µM); 0% in experiment [2] (setting [7]); 15% in experiment [2] (setting [8]); 29.3% in experiment [2] (at 50.0 µM). The growth inhibition was 6% in experiment [3] (setting [7]); 17% in experiment [3] (setting [8]); 67% in experiment [3] (at 50.0 µM); -3% in experiment [4] (setting [7]); -9% in experiment [4] (setting [8]); 84.7% (active) in experiment [4] (at 50.0 µM). Further, the growth inhibition in experiment [5] (setting [7]) was 5%; in experiment [5] (setting [8]), 7%; in experiment [5] (at 50.0 µM), 53.3%; in experiment [6] (setting [7]), 3%; in experiment [6] (setting [8]), 8%; in experiment [6] (at 50.0 µM), 63.9%.
On to `CC1CC(OC(=O)Nc2ccccc2)CC(C)(C)C1` (configuration not stated), for which the growth inhibition was -33% in experiment [1] (setting [7]); 76% (active) in experiment [1] (setting [8]); 78.8% (active) in experiment [1] (at 50.0 µM); 9% in experiment [2] (setting [7]); 74% (active) in experiment [2] (setting [8]); 80.6% (active) in experiment [2] (at 50.0 µM). In addition, the growth inhibition is -6% in experiment [3] (setting [7]); 87% (active) in experiment [3] (setting [8]); 91.5% (active) in experiment [3] (at 50.0 µM); 4% in experiment [4] (setting [7]); 81% (active) in experiment [4] (setting [8]); 66.8% in experiment [4] (at 50.0 µM). The growth inhibition in experiment [5] (setting [7]) is 10%; in experiment [5] (setting [8]), 83% (active); in experiment [5] (at 50.0 µM), 90.3% (active); in experiment [6] (setting [7]), 4%; in experiment [6] (setting [8]) it was 87% (active); in experiment [6] (at 50.0 µM) it was 85.6% (active).
For `CCN(CC)C1Oc2cc3c(cc2C(c2ccc(OC)cc2)C1C)OCO3` (configuration not stated), the growth inhibition in experiment [1] (setting [7]) was 2%; in experiment [1] (setting [8]), 96% (active); in experiment [1] (at 50.0 µM) it was 82.3% (active); in experiment [2] (setting [7]), -38%; in experiment [2] (setting [8]), 96% (active); in experiment [2] (at 50.0 µM) it was 77.5% (active). In addition, the growth inhibition in experiment [3] (setting [7]) was -48%; in experiment [3] (setting [8]) it was 95% (active); in experiment [3] (at 50.0 µM), 89.3% (active); in experiment [4] (setting [7]) it was 1%; in experiment [4] (setting [8]) it was 95% (active); in experiment [4] (at 50.0 µM), 81% (active). The growth inhibition is -34% in experiment [5] (setting [7]); 98% (active) in experiment [5] (setting [8]); 84.5% (active) in experiment [5] (at 50.0 µM); -14% in experiment [6] (setting [7]); 97% (active) in experiment [6] (setting [8]); 85.3% (active) in experiment [6] (at 50.0 µM).
As to `CC(C)CCN1CCC2(CCCCC2)CC1`, the growth inhibition in experiment [1] (setting [7]) was 4%; in experiment [1] (setting [8]), 1%; in experiment [1] (at 50.0 µM), 40.5%; in experiment [2] (setting [7]), 5%; in experiment [2] (setting [8]), -6%; in experiment [2] (at 50.0 µM), 24.1%. Besides, the growth inhibition was 6% in experiment [3] (setting [7]); 0% in experiment [3] (setting [8]); 51.3% in experiment [3] (at 50.0 µM); 7% in experiment [4] (setting [7]); -5% in experiment [4] (setting [8]); 88.3% (active) in experiment [4] (at 50.0 µM). In addition, the growth inhibition in experiment [5] (setting [7]) is 2%; in experiment [5] (setting [8]) it was -3%; in experiment [5] (at 50.0 µM), 59.5%; in experiment [6] (setting [7]) it was 5%; in experiment [6] (setting [8]), 3%; in experiment [6] (at 50.0 µM), 66.3%.
In the case of `CC(=O)OCC1OC(n2c(O)c(N=NC(N)=S)c3ccc([N+](=O)[O-])cc32)C(OC(C)=O)C1OC(C)=O` (configuration not stated), the growth inhibition in experiment [1] (setting [7]) was 12%; in experiment [1] (setting [8]), 95% (active); in experiment [1] (at 50.0 µM) it was 96.5% (active); in experiment [2] (setting [7]), 5%; in experiment [2] (setting [8]), 47%; in experiment [2] (at 50.0 µM), 34.6%. In addition, the growth inhibition is -9% in experiment [3] (setting [7]); 72% (active) in experiment [3] (setting [8]); 71.5% (active) in experiment [3] (at 50.0 µM); -33% in experiment [4] (setting [7]); 23% in experiment [4] (setting [8]); -1.15% in experiment [4] (at 50.0 µM). Moreover, the growth inhibition in experiment [5] (setting [7]) is 6%; in experiment [5] (setting [8]), 34%; in experiment [5] (at 50.0 µM), 53.3%; in experiment [6] (setting [7]) it was -1%; in experiment [6] (setting [8]) it was 68%; in experiment [6] (at 50.0 µM), 61.3%.
Turning to `O=C1CCCCO1`, the growth inhibition in experiment [1] (setting [7]) is 1%; in experiment [1] (setting [8]), 3%; in experiment [1] (at 50.0 µM), -15.8%; in experiment [2] (setting [7]), -1%; in experiment [2] (setting [8]) it was -3%; in experiment [2] (at 50.0 µM), -19.4%. The growth inhibition was 0% in experiment [3] (setting [7]); -4% in experiment [3] (setting [8]); -27.1% in experiment [3] (at 50.0 µM); 3% in experiment [4] (setting [7]); -2% in experiment [4] (setting [8]); 19.4% in experiment [4] (at 50.0 µM). For the same molecule, the growth inhibition is -1% in experiment [5] (setting [7]); -3% in experiment [5] (setting [8]); -43.3% in experiment [5] (at 50.0 µM); 0% in experiment [6] (setting [7]); 1% in experiment [6] (setting [8]); -4.85% in experiment [6] (at 50.0 µM).
As to `Cc1ccc(SC2=C(N(C)C)C(=O)c3ccccc3C2=O)cc1`, the growth inhibition in experiment [1] (setting [7]) is 3%; in experiment [1] (setting [8]) it was 90% (active); in experiment [1] (at 50.0 µM), 96% (active); in experiment [2] (setting [7]), -13%; in experiment [2] (setting [8]), 94% (active); in experiment [2] (at 50.0 µM) it was 14.1%. Besides, the growth inhibition in experiment [3] (setting [7]) is -1%; in experiment [3] (setting [8]) it was 91% (active); in experiment [3] (at 50.0 µM) it was 77.3% (active); in experiment [4] (setting [7]) it was 42%; in experiment [4] (setting [8]) it was 94% (active); in experiment [4] (at 50.0 µM) it was 58.1%. Moreover, the growth inhibition is 4% in experiment [5] (setting [7]); 90% (active) in experiment [5] (setting [8]); 95.2% (active) in experiment [5] (at 50.0 µM); -3% in experiment [6] (setting [7]); 89% (active) in experiment [6] (setting [8]); 89.7% (active) in experiment [6] (at 50.0 µM).
For `Cc1c(NC(=O)CCl)c(=O)oc2c(C)c3occc(=O)c3cc12`, the growth inhibition in experiment [1] (setting [7]) was 59%; in experiment [1] (setting [8]), 97% (active); in experiment [1] (at 50.0 µM), 96.8% (active); in experiment [2] (setting [7]) it was 16%; in experiment [2] (setting [8]) it was 93% (active); in experiment [2] (at 50.0 µM) it was 83.8% (active). In addition, the growth inhibition was 7% in experiment [3] (setting [7]); 89% (active) in experiment [3] (setting [8]); 90.8% (active) in experiment [3] (at 50.0 µM); 10% in experiment [4] (setting [7]); 85% (active) in experiment [4] (setting [8]); 29.3% in experiment [4] (at 50.0 µM). Further, the growth inhibition is 10% in experiment [5] (setting [7]); 91% (active) in experiment [5] (setting [8]); 79.2% (active) in experiment [5] (at 50.0 µM); 13% in experiment [6] (setting [7]); 94% (active) in experiment [6] (setting [8]); 92% (active) in experiment [6] (at 50.0 µM).
For `O=C(Nc1ccccc1)ON=C1CCCCC1`, the growth inhibition in experiment [1] (setting [7]) is 3%; in experiment [1] (setting [8]), 75% (active); in experiment [1] (at 50.0 µM) it was 80% (active); in experiment [2] (setting [7]) it was -31%; in experiment [2] (setting [8]), 36%; in experiment [2] (at 50.0 µM), 63.6%. Further, the growth inhibition in experiment [3] (setting [7]) is 3%; in experiment [3] (setting [8]), 68%; in experiment [3] (at 50.0 µM), 94.2% (active); in experiment [4] (setting [7]), 6%; in experiment [4] (setting [8]) it was 27%; in experiment [4] (at 50.0 µM), 61.8%. Further, the growth inhibition is 50% in experiment [5] (setting [7]); 44% in experiment [5] (setting [8]); 77.2% (active) in experiment [5] (at 50.0 µM); 5% in experiment [6] (setting [7]); 62% in experiment [6] (setting [8]); 89.6% (active) in experiment [6] (at 50.0 µM).

Source of the values: PubChem BioAssay (NCI).
